The values below come from PubChem BioAssay (NCATS).

Records with an inconclusive call do not appear. Calls of active or inactive are those of the source. Calls follow the shape of the dose curve; as a rule, active = well fitted curve in the direction sought with a large enough effect; inconclusive = small, poorly fitted or top-dose-only effect, or another doubt; inactive = no such curve, though single readings can be large; an effect the other way counts as inactive or inconclusive.

Test [1] can be described thus: qHTS of pediatric cancer cell lines to identify multiple opportunities for drug repurposing: Primary screen for Saos-2 cells (AID 1347097). Also: nearly all actives have a fitted effect of over 40% in size. In short, it runs like this:
(§1)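 Plated cells (500-1,000 per well, growth media) were allowed to settle for 5 hours, treated with compound dilutions for 48 hours, then lysed with CellTiter-Glo for 15 min at room temperature before luminescence reading.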

Test [2] in a line: qHTS of pediatric cancer cell lines to identify multiple opportunities for drug repurposing: Primary screen for SK-N-SH cells (AID 1347098). Also: nearly all actives have a fitted effect of over 65% in size. In short, it runs like this: (§2)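 Cells (500-1,000/well) rested 5 h, then received compounds for 48 h; metabolically active cells were measured by CellTiter-Glo luminescence. Final concentrations spanned up to 46 µM (MIPE, 11-point) or 0.59 nM-46 µM (NPC, 8-point) in primary screens, 11-point in follow-ups.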

Test [3] is described as follows: qHTS of pediatric cancer cell lines to identify multiple opportunities for drug repurposing: Primary screen for NB1643 cells (AID 1347099). Also: nearly all actives have a fitted effect of over 50% in size. In short, it runs like this:
as §1

The nature of test [4]: qHTS of pediatric cancer cell lines to identify multiple opportunities for drug repurposing: Primary screen for LAN-5 cells (AID 1347100). An outline of the steps:
as §2

A short description of test [5]: qHTS of pediatric cancer cell lines to identify multiple opportunities for drug repurposing: Primary screen for Rh18 cells (AID 1347102). Also: nearly all actives have a fitted effect of over 65% in size. In short, it runs like this:
as §2

Test [6] can be described thus: qHTS of pediatric cancer cell lines to identify multiple opportunities for drug repurposing: Primary screen for OHS-50 cells (AID 1347103). Also: nearly all actives have a fitted effect of over 40% in size. In short, it runs like this:
as §2

Test [7] can be described thus: qHTS of pediatric cancer cell lines to identify multiple opportunities for drug repurposing: Primary screen for RD cells (AID 1347104). Also: nearly all actives have a fitted effect of over 55% in size. An outline of the steps:
as §1

Test [8] in a line: qHTS of pediatric cancer cell lines to identify multiple opportunities for drug repurposing: Primary screen for MG 63 (6-TG R) cells (AID 1347105). Also: nearly all actives have a fitted effect of over 50% in size. An outline of the steps: as §1
Test [9] can be described thus: qHTS of pediatric cancer cell lines to identify multiple opportunities for drug repurposing: Primary screen for Rh30 cells (AID 1347107). Also: nearly all actives have a fitted effect of over 75% in size. In short, it runs like this:
as §2

Test [10] can be described thus: qHTS of pediatric cancer cell lines to identify multiple opportunities for drug repurposing: Primary screen for Rh41 cells (AID 1347108). Also: nearly all actives have a fitted effect of over 70% in size. An outline of the steps: as §1
Test [11] is described as follows: qHTS of pediatric cancer cell lines to identify multiple opportunities for drug repurposing: Confirmatory screen for NB1643 cells (AID 1347109). Also: nearly all actives have a fitted effect of over 45% in size. An outline of the steps:
as §2

A short description of test [12]: qHTS of pediatric cancer cell lines to identify multiple opportunities for drug repurposing: Confirmatory screen for SK-N-MC cells (AID 1347111).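 Also: cells exposed to compound for 48 h before the readout; nearly all actives have a fitted effect of over 70% in size.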 An outline of the steps:
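Seed 500-1,000 cells/well; rest 5 h at 37 degrees C. Pin-transfer compounds, 11-point titration. Incubate 48 h. Add CellTiter-Glo, 15 min RT, read luminescence.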

Test [13] in a line: qHTS of pediatric cancer cell lines to identify multiple opportunities for drug repurposing: Confirmatory screen for LAN-5 cells (AID 1347113). Also: nearly all actives have a fitted effect of over 65% in size. In short, it runs like this: as §2
Test [14] can be described thus: qHTS of pediatric cancer cell lines to identify multiple opportunities for drug repurposing: Confirmatory screen for DAOY cells (AID 1347114). Also: nearly all actives have a fitted effect of over 65% in size. In short, it runs like this: (§3)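 Viability measured as metabolically active cells via CellTiter-Glo luminescence following 48 hours of compound exposure, 11-point dilutions in confirmatory testing. 500-1,000 cells/well plated 5 hours before dosing; controls were DMSO and 2.3 µM bortezomib.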

Test [15] in a line: qHTS of pediatric cancer cell lines to identify multiple opportunities for drug repurposing: Confirmatory screen for SJ-GBM2 cells (AID 1347116). Also: nearly all actives have a fitted effect of over 60% in size. In short, it runs like this: as §3
Test [16] is described as follows: qHTS of pediatric cancer cell lines to identify multiple opportunities for drug repurposing: Primary screen for BT-12 cells (AID 1347101). Also: nearly all actives have a fitted effect of over 25% in size. An outline of the steps: as §2
The nature of test [17]: qHTS of pediatric cancer cell lines to identify multiple opportunities for drug repurposing: Primary screen for control Hh wild type fibroblast cells (AID 1347106). Also: nearly all actives have a fitted effect of over 55% in size. An outline of the steps:
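Viability after 48 h compound treatment at 37C, 500-1,000 cells/well, read as ATP luminescence with CellTiter-Glo. Primary screens used 11-point (MIPE, 0.78 nM-46 µM) or 8-point (NPC, 0.59 nM-46 µM) final concentrations; follow-up screens used 11-point dilutions.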

A short description of test [18]: qHTS of pediatric cancer cell lines to identify multiple opportunities for drug repurposing: Confirmatory screen for A673 cells (AID 1347110). In short, it runs like this: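 Cells plated at 500-1,000/well were treated five hours later with multi-point dilutions up to 46 µM final. After two days, CellTiter-Glo was added and luminescence read.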
Test [19] can be described thus: qHTS of pediatric cancer cell lines to identify multiple opportunities for drug repurposing: Confirmatory screen for BT-12 cells (AID 1347112). Also: nearly all actives have a fitted effect of over 55% in size. In short, it runs like this: as §2
Test [20] in a line: qHTS of pediatric cancer cell lines to identify multiple opportunities for drug repurposing: Confirmatory screen for NB-EBc1 cells (AID 1347115).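 Also: cells exposed to compound for 48 h before the viability read; nearly all actives have a fitted effect of over 45% in size.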 In short, it runs like this:
as §2
Potency is read from the fitted curve at half-maximal effect.

With `Cc1nc2cnc3ccc(C#Cc4cccnc4)cc3c2n1-c1ccc(C(C)(C)C#N)cc1`, the Potency in test [1] was 0.235 µM (active); in [2] it was 0.0681 µM (active); in test [3] it was 3.32 µM (active); in test [4], 5.9 µM (active); in test [5], 1.18 µM (active); in test [6], 0.0968 µM (active). For the same compound, the Potency in [7] is 0.0833 µM (active); in [8], 0.0743 µM (active); in test [9], 0.469 µM (active); in [10], 0.0833 µM (active); in [11], 12 µM (active); in [12], 1.7 µM (active). The values for the Potency in [13], in test [14] and in test [15] were 3.02 µM (active), 13.5 µM (active) and 6.76 µM (active), respectively.
With `COc1cc(=C2C=c3ccccc3=N2)[nH]c1=Cc1[nH]c(C)cc1C`, the Potency was 4.69 µM (active) in [1]; 19.2 µM (active) in test [2]; 14.8 µM (active) in test [3]; 5.9 µM (active) in test [4]; 6.85 µM (active) in [16]; 10.5 µM (active) in test [5]. The Potency is 2.96 µM (active) in test [7]; 11.8 µM (active) in test [8]; 10.5 µM (active) in [17]; 5.9 µM (active) in test [10]; 14.7 µM (active) in [11]; 2.19 µM (active) in test [18]. In addition, the Potency in [12] was 11.7 µM (active); in test [19], 26.1 µM (active); in test [13], 10.4 µM (active); in test [15], 43.7 µM (active).
As for `CC(=O)Nc1nc(C)c(-c2ccc(Cl)c(S(=O)(=O)NCCO)c2)s1`, the Potency in [1] was 2.96 µM (active); in test [2] it was 2.41 µM (active); in test [3], 3.32 µM (active); in test [4] it was 5.9 µM (active); in test [5], 7.43 µM (active); in test [6], 0.544 µM (active). Further, the Potency in test [7] is 4.18 µM (active); in [8], 1.48 µM (active); in test [10] it was 6.62 µM (active); in test [11], 16.5 µM (active); in [12], 8.27 µM (active); in [13], 6.57 µM (active).
For the compound `O=C(Nc1ncc(-c2cc(C(F)F)nn2-c2c(Cl)cccc2Cl)s1)C1CC1`, the Potency in test [1] is 0.209 µM (active); in [2], 0.482 µM (active); in test [3], 3.32 µM (active); in test [4], 0.332 µM (active); in test [16], 0.968 µM (active); in test [6], 0.432 µM (active). For the same compound, the Potency in test [7] is 0.418 µM (active); in test [11] it was 1.17 µM (active); in [12], 0.414 µM (active); in test [13] it was 4.65 µM (active); in test [14], 0.329 µM (active). For the same compound, the Potency result in [9] is “inactive”.
Consider `CC(C)[C@H](C(=O)Nc1ccc(C(=O)NO)cc1)c1ccccc1`, for which the Potency in test [1] is 1.48 µM (active); in test [2] it was 2.41 µM (active); in test [3] it was 0.418 µM (active); in test [4] it was 0.526 µM (active); in [16], 3.06 µM (active); in test [5] it was 0.743 µM (active). In addition, the Potency in test [7] was 2.64 µM (active); in [8] it was 2.96 µM (active); in [17], 16.6 µM (active); in test [10], 1.18 µM (active); in test [11], 0.585 µM (active); in [18], 1.04 µM (active). Also, the Potency in test [12] was 0.465 µM (active); in [19] it was 9.27 µM (active); in test [13] it was 0.827 µM (active); in test [14], 2.33 µM (active); in test [20], 0.928 µM (active); in test [15], 1.47 µM (active).
Consider `Nc1cc(C(F)(F)F)c(-c2cc(N3CCOCC3)nc(N3CCOCC3)n2)cn1`, for which the Potency in [1] is 1.48 µM (active); in test [2], 0.482 µM (active); in test [3] it was 0.296 µM (active); in test [4], 0.469 µM (active); in test [16], 1.22 µM (active); in [5], 0.59 µM (active). Also, the Potency in test [7] is 0.743 µM (active); in test [8], 0.187 µM (active); in test [9] it was 11.8 µM (active); in test [10], 1.18 µM (active); in test [18], 2.93 µM (active); in [12], 5.22 µM (active).
Regarding `CC(C)(C)c1cc(NC(=O)Nc2ccc(-c3cn4c(n3)sc3cc(OCCN5CCOCC5)ccc34)cc2)no1`, the Potency in test [1] was 18.7 µM (active); in test [8] it was 23.5 µM (active); in [11], 16.5 µM (active); in [12], 10.4 µM (active); in test [19], 26.1 µM (active); in test [13] it was 23.3 µM (active). The Potency was 20.8 µM (active) in test [14] and 16.5 µM (active) in test [15]. Also, the Potency entry in test [2], in test [3], in test [4], in [16], in test [5] and in [17] was “inactive” each time. Further, the Potency entry in test [9] and in [10] was “inactive” throughout.
As to `OCc1ccc(-c2ccc(-c3ccc(CO)s3)o2)s1`, the Potency entry in [1], in test [4], in test [5] and in test [17] was “inactive” each time. For the same compound, the Potency in test [2] is 21.5 µM (active); in test [3] it was 26.4 µM (active); in test [16], 30.6 µM (active); in [8], 11.8 µM (active); in test [9], 16.6 µM (active); in [10] it was 7.43 µM (active).
`CN(C)CCCN=c1c2ccccc2n(C)c2[nH]c(=O)n(C)c(=O)c12`: the Potency result in test [1] and in [14] was “inactive” throughout. The Potency in [2] was 4.29 µM (active); in [3], 3.32 µM (active); in test [4] it was 2.09 µM (active); in [16], 7.69 µM (active); in test [7], 13.2 µM (active); in [10] it was 9.35 µM (active). Besides, the Potency in test [11], in test [19] and in test [13] was 23.3 µM (active) in each case.
